# Results from PubChem BioAssay (NCI).
# “And” between values parts separate entries of the source, which are not always exact repeats. Identical values can stand only once. Compounds without any hit were thinned out: in the full panel of roughly 83,000, 20% have a hit.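 Compound tested at a single concentration for 48 hours in 96-well plates; a percent growth value below 10 was scored as active.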 The source made the active and inactive calls.
# What was measured:
# Experiment in all cases: NCI-60 one-dose screen, 48 h (100 = growth as untreated, 0 = no growth, -100 = all killed)
# Settings in all cases: 10 µM unless noted
# DU-145 prostate = tested on: DU-145 prostate
# MALME-3M melanoma = tested on: MALME-3M melanoma
# MDA-MB-231 breast = tested on: MDA-MB-231 breast
# RXF 393 renal = tested on: RXF 393 renal
# SF-268 CNS = tested on: SF-268 CNS
# SF-295 CNS = tested on: SF-295 CNS
# SF-539 CNS = tested on: SF-539 CNS
# UACC-257 melanoma = tested on: UACC-257 melanoma
# M14 melanoma = tested on: M14 melanoma
# HCT-15 colon = tested on: HCT-15 colon
# HT29 colon = tested on: HT29 colon
# SNB-75 CNS = tested on: SNB-75 CNS
# SNB-19 CNS = tested on: SNB-19 CNS
# U251 CNS = tested on: U251 CNS
# PC-3 prostate = tested on: PC-3 prostate
# SK-MEL-5 melanoma = tested on: SK-MEL-5 melanoma
# UACC-62 melanoma = tested on: UACC-62 melanoma
# LOX IMVI melanoma = tested on: LOX IMVI melanoma
# SK-MEL-28 melanoma = tested on: SK-MEL-28 melanoma
# K-562 leukemia = tested on: K-562 leukemia
smiles,measurement,setting,value
CC12CCC(CC1)C(C)(C)O2,growth,DU-145 prostate,110% (inactive)
same,growth,MALME-3M melanoma,101% (inactive)
same,growth,MDA-MB-231 breast,100% (inactive)
same,growth,RXF 393 renal,117% (inactive)
same,growth,SF-268 CNS,119% (inactive)
same,growth,SF-295 CNS,91% (inactive)
same,growth,SF-539 CNS,103% (inactive)
same,growth,UACC-257 melanoma,108% (inactive)
same,growth,M14 melanoma,99.7% (inactive)
same,growth,HCT-15 colon,97.2% (inactive)
same,growth,HT29 colon,95.1% (inactive)
same,growth,SNB-75 CNS,74% (inactive)
same,growth,SNB-19 CNS,103% (inactive)
same,growth,U251 CNS,103% (inactive)
same,growth,PC-3 prostate,99.7% (inactive)
same,growth,SK-MEL-5 melanoma,102% (inactive)
same,growth,UACC-62 melanoma,103% (inactive)
same,growth,LOX IMVI melanoma,97.4% (inactive)
same,growth,SK-MEL-28 melanoma,114% (inactive)
COc1cc2c3cc1Oc1c(OC)c(OC)cc4c1C(Cc1ccc(O)c(c1)-c1cc(ccc1OC)CC3N(C)CC2)N(C)CC4 (stereo not drawn),growth,UACC-62 melanoma,-88% [100 µM] (active) and -95.6% [100 µM] (active)
CC(=O)c1ccc(NC(=O)/C(CC(=O)/C=C/c2ccccc2)=N/NC(N)=S)cc1,growth,UACC-62 melanoma,91.1% [100 µM] (inactive) and 43.7% [100 µM] (inactive)
CCN(CC)C(=O)c1cccnc1,growth,DU-145 prostate,119% (inactive)
same,growth,MALME-3M melanoma,104% (inactive)
same,growth,MDA-MB-231 breast,106% (inactive)
same,growth,RXF 393 renal,123% (inactive)
same,growth,SF-268 CNS,108% (inactive)
same,growth,SF-295 CNS,99.8% (inactive)
same,growth,SF-539 CNS,99.8% (inactive)
same,growth,UACC-257 melanoma,101% (inactive)
same,growth,M14 melanoma,103% (inactive)
same,growth,HCT-15 colon,106% (inactive)
same,growth,HT29 colon,103% (inactive)
same,growth,SNB-75 CNS,98.7% (inactive)
same,growth,SNB-19 CNS,105% (inactive)
same,growth,PC-3 prostate,100% (inactive)
same,growth,SK-MEL-5 melanoma,103% (inactive)
same,growth,UACC-62 melanoma,105% (inactive)
same,growth,LOX IMVI melanoma,100% (inactive)
same,growth,SK-MEL-28 melanoma,111% (inactive)
CC(=O)C(/C=N/C(N)=O)=C(/C)O,growth,DU-145 prostate,118% (inactive)
same,growth,MALME-3M melanoma,106% (inactive)
same,growth,MDA-MB-231 breast,96.5% (inactive)
same,growth,RXF 393 renal,114% (inactive)
same,growth,SF-268 CNS,109% (inactive)
same,growth,SF-295 CNS,101% (inactive)
same,growth,SF-539 CNS,103% (inactive)
same,growth,UACC-257 melanoma,97.3% (inactive)
same,growth,M14 melanoma,108% (inactive)
same,growth,HCT-15 colon,104% (inactive)
same,growth,HT29 colon,101% (inactive)
same,growth,SNB-75 CNS,93.8% (inactive)
same,growth,SNB-19 CNS,103% (inactive)
same,growth,PC-3 prostate,100% (inactive)
same,growth,SK-MEL-5 melanoma,110% (inactive)
same,growth,UACC-62 melanoma,110% (inactive)
same,growth,LOX IMVI melanoma,92.9% (inactive)
same,growth,SK-MEL-28 melanoma,115% (inactive)
Nc1ccc2[nH]c(-c3ccccc3)cc(=O)c2c1,growth,DU-145 prostate,101% (inactive)
same,growth,MALME-3M melanoma,80.4% (inactive)
same,growth,MDA-MB-231 breast,100% (inactive)
same,growth,RXF 393 renal,89.9% (inactive)
same,growth,SF-268 CNS,90.7% (inactive)
same,growth,SF-295 CNS,93.5% (inactive)
same,growth,SF-539 CNS,88.5% (inactive)
same,growth,UACC-257 melanoma,79.8% (inactive)
same,growth,M14 melanoma,70.6% (inactive)
same,growth,HCT-15 colon,73.7% (inactive)
same,growth,HT29 colon,78.7% (inactive)
same,growth,SNB-75 CNS,82.4% (inactive)
same,growth,SNB-19 CNS,88.7% (inactive)
same,growth,U251 CNS,72.9% (inactive)
same,growth,PC-3 prostate,74.1% (inactive)
same,growth,SK-MEL-5 melanoma,58.2% (inactive)
same,growth,UACC-62 melanoma,77.6% (inactive)
same,growth,SK-MEL-28 melanoma,86.5% (inactive)
O=C1NC(N/N=C\C(O)C(O)C(O)C(O)CO)=N/C1=C\c1ccc(Cl)cc1 (stereo not drawn),growth,UACC-62 melanoma,-24.3% [100 µM] (active) and -100% [100 µM] (active)
CNC(=O)c1cccnc1,growth,DU-145 prostate,116% (inactive)
same,growth,MALME-3M melanoma,86.8% (inactive)
same,growth,MDA-MB-231 breast,102% (inactive)
same,growth,RXF 393 renal,114% (inactive)
same,growth,SF-268 CNS,103% (inactive)
same,growth,SF-295 CNS,100% (inactive)
same,growth,SF-539 CNS,100% (inactive)
same,growth,UACC-257 melanoma,92.4% (inactive)
same,growth,M14 melanoma,104% (inactive)
same,growth,HCT-15 colon,103% (inactive)
same,growth,HT29 colon,105% (inactive)
same,growth,SNB-75 CNS,92.5% (inactive)
same,growth,SNB-19 CNS,105% (inactive)
same,growth,PC-3 prostate,96.9% (inactive)
same,growth,SK-MEL-5 melanoma,107% (inactive)
same,growth,UACC-62 melanoma,113% (inactive)
same,growth,LOX IMVI melanoma,92.9% (inactive)
same,growth,SK-MEL-28 melanoma,116% (inactive)
C=C1C(=O)OC2/C=C(\CO)CC/C=C(\CO)CC(OC(=O)C(C)C)C12 (stereo not drawn),growth,UACC-62 melanoma,-89.5% [100 µM] (active) and -98.8% [100 µM] (active)
CCN(CC)CCc1nc(-c2ccccc2)no1,growth,K-562 leukemia,118% (inactive)
same,growth,MALME-3M melanoma,86.2% (inactive) and 120% (inactive)
same,growth,MDA-MB-231 breast,67.6% (inactive) and 110% (inactive)
same,growth,RXF 393 renal,74.5% (inactive) and 113% (inactive)
same,growth,SF-268 CNS,79.9% (inactive) and 98.3% (inactive)
same,growth,SF-295 CNS,105% (inactive) and 101% (inactive)
same,growth,SF-539 CNS,83.5% (inactive) and 109% (inactive)
same,growth,UACC-257 melanoma,87.2% (inactive) and 90.3% (inactive)
same,growth,M14 melanoma,87.9% (inactive) and 98.5% (inactive)
same,growth,HCT-15 colon,78.8% (inactive) and 111% (inactive)
same,growth,HT29 colon,64.3% (inactive) and 93.3% (inactive)
same,growth,SNB-75 CNS,82.1% (inactive) and 72.2% (inactive)
same,growth,SNB-19 CNS,89.7% (inactive) and 94.2% (inactive)
same,growth,U251 CNS,52.7% (inactive) and 99.4% (inactive)
same,growth,PC-3 prostate,81.3% (inactive) and 96.7% (inactive)
same,growth,SK-MEL-5 melanoma,84.6% (inactive) and 116% (inactive)
same,growth,UACC-62 melanoma,77% (inactive) and 95.9% (inactive)
same,growth,LOX IMVI melanoma,63.9% (inactive) and 94.6% (inactive)
same,growth,SK-MEL-28 melanoma,89.5% (inactive) and 106% (inactive)
CCC(=O)C(CC)c1cccc(OC)c1 (stereo not drawn),growth,DU-145 prostate,114% (inactive)
same,growth,MALME-3M melanoma,101% (inactive)
same,growth,MDA-MB-231 breast,111% (inactive)
same,growth,RXF 393 renal,107% (inactive)
same,growth,SF-268 CNS,120% (inactive)
same,growth,SF-295 CNS,100% (inactive)
same,growth,SF-539 CNS,115% (inactive)
same,growth,UACC-257 melanoma,100% (inactive)
same,growth,HCT-15 colon,103% (inactive)
same,growth,HT29 colon,103% (inactive)
same,growth,SNB-19 CNS,111% (inactive)
same,growth,U251 CNS,99.4% (inactive)
same,growth,PC-3 prostate,98.8% (inactive)
same,growth,SK-MEL-5 melanoma,101% (inactive)
same,growth,UACC-62 melanoma,108% (inactive)
same,growth,LOX IMVI melanoma,100% (inactive)
same,growth,SK-MEL-28 melanoma,106% (inactive)
CC(=Nc1ccncc1)C(C)=Nc1ccncc1,growth,UACC-62 melanoma,-98.5% [100 µM] (active) and -100% [100 µM] (active)
COc1ccc2c(=O)c(-c3cc4c(cc3OC)OCO4)coc2c1,growth,UACC-62 melanoma,30.1% [100 µM] (inactive) and 25.3% [100 µM] (inactive)
C[N+](C)(C)CN1C(=O)c2ccccc2C1=O,growth,DU-145 prostate,113% (inactive)
same,growth,K-562 leukemia,92% (inactive)
same,growth,MDA-MB-231 breast,114% (inactive)
same,growth,RXF 393 renal,105% (inactive)
same,growth,SF-268 CNS,110% (inactive)
same,growth,SF-539 CNS,99.5% (inactive)
same,growth,UACC-257 melanoma,97.8% (inactive)
same,growth,M14 melanoma,103% (inactive)
same,growth,HCT-15 colon,103% (inactive)
same,growth,HT29 colon,99.6% (inactive)
same,growth,SNB-75 CNS,77.5% (inactive)
same,growth,U251 CNS,102% (inactive)
same,growth,PC-3 prostate,96.4% (inactive)
same,growth,SK-MEL-5 melanoma,102% (inactive)
same,growth,UACC-62 melanoma,101% (inactive)
same,growth,LOX IMVI melanoma,103% (inactive)
same,growth,SK-MEL-28 melanoma,98.6% (inactive)
CCCCC1C(=O)N(c2ccc(S(=O)(=O)Nc3ccccn3)cc2)N(c2ccc(O)c(C(=O)O)c2)C1=O (stereo not drawn),growth,UACC-62 melanoma,105% [100 µM] (inactive) and 96.1% [100 µM] (inactive)
C[C@@H]1CC[C@H]2C(C)(C)[C@H]3C[C@@]12CC[C@@]3(C)O,growth,UACC-62 melanoma,80.1% [100 µM] (inactive) and 6.26% [100 µM] (active)
Cc1ccc2c(/C=C/c3ccc(N(C)C)cc3)ccc(C(C)C)cc1-2,growth,UACC-62 melanoma,68.4% [100 µM] (inactive) and 58.1% [100 µM] (inactive)
